For some assays here: Results with a measured potency or affinity are listed apart. Activity calls are given as the source filed them. Unless noted, how the calls were made is not given here.
System: not listed separately
Experiment: inhibition of 3D7 malaria parasite growth – strain 3D7 (AID 2306);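 further: 0% = DMSO wells and 100% = chloroquine plus artemisinin control wells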
Details: P. falciparum 3D7 erythrocytic growth, LDH absorbance, 72 h; at 2 µM; stronger effect = higher value

Growth inhibition, active:
N#Cc1cccc(C(=O)Nc2cccc(-c3ccc(C(=O)Nc4cccnc4)cc3)c2)c1 89%
Cc1ccc(Cl)cc1NC(=O)c1c(-c2ccccc2Cl)noc1C 88%
COc1cc(C)c(C(O)CNC(C)CCc2ccccc2)cc1C (stereo not given) 98%
Cc1cc(N(C)C)nc(Nc2ccc(NS(=O)(=O)c3ccccc3)cc2)n1 92%
c1ccc(-c2cccc(-c3ccccn3)n2)nc1 98%
Cc1cc(NC2CCCC2)nc(Nc2ccccc2C)n1 88%
CC1CCN(c2nc(C(=O)Nc3cccc4c3CCCC4)c(C(C)C)s2)CC1 96%
Cc1cc(N[C@@H](CC(C)C)C(=O)NCCc2ccccc2)nc(NCCc2ccc(F)cc2)n1 98%
CCCNC(=O)C1Cc2cc(OC)c(OC)cc2C2(N1)C(=O)N(Cc1cccc(OC)c1)c1ccccc12 (stereo not given) 91%
Cc1cc(NC(=O)CCCN2CCN(c3cccc(Cl)c3Cl)CC2)ccc1N1CCN(C(C)C)CC1 102%
CN1C(C)(C)CC(NC(=O)c2ccc(-c3nc4ccc(Cl)cc4[nH]3)cc2)CC1(C)C 99%
Cc1cccc(CNc2nc(C)cc(N[C@@H](CC(C)C)C(=O)NCCOc3ccccc3)n2)c1 93%
COc1ccc(CCNC(=O)c2cc3c(=O)n4cccc(C)c4nc3n(C)c2=N)cc1 99%
COc1ccc2nccc([C@@H](O)CN3CCC(NC(=O)C(c4ccsc4)N4CCN(c5ccccc5)CC4)CC3)c2c1 (stereo not given in full) 95%
CCOc1ccc(-n2nc3c(Cl)nnc(-c4ccccc4)c3c2-c2ccccc2)cc1 96%
CCCNCc1ccc(-c2ccc(CN(CCOC)C(=O)c3ccco3)cc2)nc1 91%
Cc1nc(N)nc(N)c1OCc1cccc2ccccc12 96%
O=C(Nc1ccc(OC(F)(F)F)cc1)Nc1ccc([N+](=O)[O-])cc1 100%
CC(C)(C)CCN1CCC(NC(=O)c2ccc(-c3cccc(C(F)(F)F)c3)s2)CC1 93%
C=CCNC(CCCCC)c1ccc(OCCOc2ccc(C(CCCCC)NCC=C)cc2)cc1 (stereo not given) 88%
CC(C)(C)c1ccc(NC(=O)c2cccc(CN3CCCN(Cc4cccc(O)c4)CC3)c2)cc1 101%
O=C(Nc1ccc(C(F)(F)F)cc1)c1ccc(S(=O)(=O)NC2CCCN(CC3CCCCC3)C2)cc1 (stereo not given) 99%
Cc1ccoc1C(=O)Nc1ccc(-c2cccc(-c3nc4c(C)cccc4[nH]3)c2)cc1 95%
CS(=O)(=O)N(c1ccc(F)cc1)c1cc(C(=O)N[C@@H](Cc2ccccc2)[C@H](O)CNCc2cccc(C(F)(F)F)c2)cc(N2CCCC2=O)c1 91%
Cc1[nH]nc2ccc(-c3cc(OC[C@@H](N)Cc4ccccc4)cnc3-c3ccc(OCc4cccc(F)c4)cc3)cc12 98%
Cc1ccc2[nH]c(-c3ccc(/C=C/C(=O)NC4CCN(Cc5ccccc5)CC4)cc3)nc2c1C 101%
CN1CCN(CCCNCc2cccc(-c3ccc(CNCCc4ccccc4)cc3)c2)CC1 100%
O=C(Nc1ccc2oc(-c3ccc(Br)cc3)nc2c1)c1ccc([N+](=O)[O-])o1 92%
N#Cc1ccc(-c2ccc(C(=O)NCCCCN3CCC(c4ccc5c(c4OCC(N)=O)CCCC5)CC3)nc2)cc1 100%
CCN(CC)CCN1C(=O)c2oc3ccc(Cl)cc3c(=O)c2C1c1ccc(SC)cc1 (stereo not given) 98%
O=[N+]([O-])c1cccc(-c2nc(-c3ccc(Br)cc3)[nH]c2-c2ccc(Br)cc2)c1 99%
COc1cccc(CN2CCC3(CC2)CN(C(=O)Nc2ccc(Cl)c(Cl)c2)C3)c1 97%
COc1ccc(C(=O)O)cc1OCc1ccccc1 99%
CNCCNC(=O)C1Cc2c([nH]c3c(C)cccc23)C(c2ccc(Cl)c(Cl)c2)N1 (stereo not given) 102%
Cc1cc2ncc(C(N)=O)c(Nc3ccc(N4CCOCC4)cc3)c2cc1S(C)(=O)=O 100%
NC1=NC(=O)C(=Cc2cn(-c3ccccc3)nc2-c2cccc(S(=O)(=O)N3CCCC3)c2)S1 85%
N#Cc1ccc(S(=O)(=O)N2C(c3cccc([N+](=O)[O-])c3)C(C(=O)c3ccccc3)N(C3CCCCC3)C2c2cccc([N+](=O)[O-])c2)cc1 (stereo not given) 83%
Nc1ncc(-c2ccccc2)cc1/C=C/c1cccnc1 91%
O=C(/C=C/c1ccc(Cl)cc1)NCCCCCN1CCCN(C(=O)Nc2ccc(F)c(Cl)c2)CC1 94%
Ic1cc(Nc2ncnc3ccsc23)ccc1OCc1ccccc1 101%

Molecular target: Calcium-dependent protein kinase 1 (Plasmodium falciparum (isolate 3D7)) (UniProt P62344)
Experiment: PfCDPK1 kinase inhibitors, biochemical, TCAMS library (AID 1159585; cut-off not given, nearly all actives have IC50 up to about 0.98 µM;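 further: inhibitors leave more ATP so luminescence rises with inhibition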)
Details: recombinant PfCDPK1, Kinase-Glo ATP depletion luminescence

Sequence of Calcium-dependent protein kinase 1 (Plasmodium falciparum (isolate 3D7)) (P62344 whole entry, looked up): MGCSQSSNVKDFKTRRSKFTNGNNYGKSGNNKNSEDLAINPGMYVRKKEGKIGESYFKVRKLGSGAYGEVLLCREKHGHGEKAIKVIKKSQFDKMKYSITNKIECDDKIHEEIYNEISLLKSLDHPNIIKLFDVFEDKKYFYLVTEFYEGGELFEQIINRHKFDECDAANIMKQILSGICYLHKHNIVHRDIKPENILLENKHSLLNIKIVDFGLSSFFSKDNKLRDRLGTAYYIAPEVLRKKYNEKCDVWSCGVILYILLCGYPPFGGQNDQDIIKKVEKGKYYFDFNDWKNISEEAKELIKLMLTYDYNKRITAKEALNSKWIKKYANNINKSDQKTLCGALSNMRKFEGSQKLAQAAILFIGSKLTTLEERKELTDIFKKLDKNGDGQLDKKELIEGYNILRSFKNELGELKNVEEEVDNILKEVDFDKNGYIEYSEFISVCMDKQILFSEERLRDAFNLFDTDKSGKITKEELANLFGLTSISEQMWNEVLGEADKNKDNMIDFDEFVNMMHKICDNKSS

outcome, inactive:
N#Cc1cccc(C(=O)Nc2cccc(-c3ccc(C(=O)Nc4cccnc4)cc3)c2)c1
Cc1ccc(Cl)cc1NC(=O)c1c(-c2ccccc2Cl)noc1C
COc1cc(C)c(C(O)CNC(C)CCc2ccccc2)cc1C (stereo not given)
Cc1cc(N(C)C)nc(Nc2ccc(NS(=O)(=O)c3ccccc3)cc2)n1
c1ccc(-c2cccc(-c3ccccn3)n2)nc1
Cc1cc(NC2CCCC2)nc(Nc2ccccc2C)n1
CC1CCN(c2nc(C(=O)Nc3cccc4c3CCCC4)c(C(C)C)s2)CC1
Cc1cc(N[C@@H](CC(C)C)C(=O)NCCc2ccccc2)nc(NCCc2ccc(F)cc2)n1
CCCNC(=O)C1Cc2cc(OC)c(OC)cc2C2(N1)C(=O)N(Cc1cccc(OC)c1)c1ccccc12 (stereo not given)
Cc1cc(NC(=O)CCCN2CCN(c3cccc(Cl)c3Cl)CC2)ccc1N1CCN(C(C)C)CC1
CN1C(C)(C)CC(NC(=O)c2ccc(-c3nc4ccc(Cl)cc4[nH]3)cc2)CC1(C)C
Cc1cccc(CNc2nc(C)cc(N[C@@H](CC(C)C)C(=O)NCCOc3ccccc3)n2)c1
COc1ccc(CCNC(=O)c2cc3c(=O)n4cccc(C)c4nc3n(C)c2=N)cc1
COc1ccc2nccc([C@@H](O)CN3CCC(NC(=O)C(c4ccsc4)N4CCN(c5ccccc5)CC4)CC3)c2c1 (stereo not given in full)
CCOc1ccc(-n2nc3c(Cl)nnc(-c4ccccc4)c3c2-c2ccccc2)cc1
CCCNCc1ccc(-c2ccc(CN(CCOC)C(=O)c3ccco3)cc2)nc1
Cc1nc(N)nc(N)c1OCc1cccc2ccccc12
O=C(Nc1ccc(OC(F)(F)F)cc1)Nc1ccc([N+](=O)[O-])cc1
CC(C)(C)CCN1CCC(NC(=O)c2ccc(-c3cccc(C(F)(F)F)c3)s2)CC1
C=CCNC(CCCCC)c1ccc(OCCOc2ccc(C(CCCCC)NCC=C)cc2)cc1 (stereo not given)
CC(C)(C)c1ccc(NC(=O)c2cccc(CN3CCCN(Cc4cccc(O)c4)CC3)c2)cc1
O=C(Nc1ccc(C(F)(F)F)cc1)c1ccc(S(=O)(=O)NC2CCCN(CC3CCCCC3)C2)cc1 (stereo not given)
Cc1ccoc1C(=O)Nc1ccc(-c2cccc(-c3nc4c(C)cccc4[nH]3)c2)cc1
CS(=O)(=O)N(c1ccc(F)cc1)c1cc(C(=O)N[C@@H](Cc2ccccc2)[C@H](O)CNCc2cccc(C(F)(F)F)c2)cc(N2CCCC2=O)c1
Cc1[nH]nc2ccc(-c3cc(OC[C@@H](N)Cc4ccccc4)cnc3-c3ccc(OCc4cccc(F)c4)cc3)cc12
Cc1ccc2[nH]c(-c3ccc(/C=C/C(=O)NC4CCN(Cc5ccccc5)CC4)cc3)nc2c1C
CN1CCN(CCCNCc2cccc(-c3ccc(CNCCc4ccccc4)cc3)c2)CC1
O=C(Nc1ccc2oc(-c3ccc(Br)cc3)nc2c1)c1ccc([N+](=O)[O-])o1
N#Cc1ccc(-c2ccc(C(=O)NCCCCN3CCC(c4ccc5c(c4OCC(N)=O)CCCC5)CC3)nc2)cc1
CCN(CC)CCN1C(=O)c2oc3ccc(Cl)cc3c(=O)c2C1c1ccc(SC)cc1 (stereo not given)
O=[N+]([O-])c1cccc(-c2nc(-c3ccc(Br)cc3)[nH]c2-c2ccc(Br)cc2)c1
COc1cccc(CN2CCC3(CC2)CN(C(=O)Nc2ccc(Cl)c(Cl)c2)C3)c1
COc1ccc(C(=O)O)cc1OCc1ccccc1
CNCCNC(=O)C1Cc2c([nH]c3c(C)cccc23)C(c2ccc(Cl)c(Cl)c2)N1 (stereo not given)
Cc1cc2ncc(C(N)=O)c(Nc3ccc(N4CCOCC4)cc3)c2cc1S(C)(=O)=O
NC1=NC(=O)C(=Cc2cn(-c3ccccc3)nc2-c2cccc(S(=O)(=O)N3CCCC3)c2)S1
N#Cc1ccc(S(=O)(=O)N2C(c3cccc([N+](=O)[O-])c3)C(C(=O)c3ccccc3)N(C3CCCCC3)C2c2cccc([N+](=O)[O-])c2)cc1 (stereo not given)
Nc1ncc(-c2ccccc2)cc1/C=C/c1cccnc1
O=C(/C=C/c1ccc(Cl)cc1)NCCCCCN1CCCN(C(=O)Nc2ccc(F)c(Cl)c2)CC1
Ic1cc(Nc2ncnc3ccsc23)ccc1OCc1ccccc1
